Test: probe aEGFR binding to arrayed compounds – biochemical, biotinylated probe, 635/667 nm fluorescence, primary screen (AID 1097);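 also: probe is a biotinylated anti-EGFR antibody binding compounds printed on slides; score combines fluorescence near 667 nm and signal to noise of each spot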
Details: small-molecule microarray, higher = more signal

Structure (SMILES)	composite z-score
COc1cc(NN2C(C(O)c3ccc(I)cc3)C=CC3C(=O)N(c4ccccc4)C(=O)C32)cc(OC)c1OC (stereo unspecified)	-0.0423
CN(C)CCCC[C@@H]1NC(=O)[C@@H]2C[C@H](C(=O)O)[C@H](c3cccc(OCCO)c3)N2C1=O	-0.203
CN1C(=O)C2C=CC(C(O)c3cc(C(F)(F)F)cc(C(F)(F)F)c3)N(Nc3ccccc3)C2C1=O (stereo unspecified)	-0.155
C=C(/C(=C/C[C@H](OC(=O)c1ccncc1)c1ccccc1OCCO)c1cnc2ccccc2c1)C(C)C	-0.0828
COC(=O)[C@@]1(Cc2ccccc2CN=[N+]=[N-])N=C(c2ccc(OCCCO)cc2)O[C@H]1c1ccccc1	0.0209
C=CCC(OC(C)=O)[C@@H]1[C@@H](N(Cc2cccc3ccccc23)C(=O)c2ccc(-c3ccccc3)cc2)c2cc(OCCCO)ccc2N1C(=O)c1ccc(-c2ccccc2)cc1 (stereo partly specified)	-0.106
COC(=O)[C@@]1(Cc2ccc(F)cc2)[C@H]2c3cc(C(=O)N(C)C)n(Cc4c(CO)[nH]cc(C)c4=O)c3C[C@H]2CN1C(=O)c1ccccc1	0.297
CN(C)C(=O)[C@]1(CCS(=O)(=O)c2ccccc2)N=C(c2ccc(OCCCO)cc2)O[C@@H]1c1ccccc1	0.127
CC(C)OC(=O)CC(=O)CC(O)c1ccc([N+](=O)[O-])cc1 (stereo unspecified)	-0.213
CCN(CC)c1ccc(N2CC=CC34O[C@@H]5/C=C\CCC(C)OC(=O)C5[C@H]3C(=O)N(C(C)CO)[C@@H]4C2=O)cc1 (stereo partly specified)	-0.206
Cc1ccc(C(C)CC(O)C2C=CC3C(=O)N(c4ccccc4)C(=O)C3N2Nc2ccc(C#N)cc2)o1 (stereo unspecified)	0.122
Cc1ccc(F)cc1S(=O)(=O)N[C@@H]1CCN(Cc2cccc3[nH]ccc23)C1	0.137
O=C1C2C=CC(C(O)c3ccco3)N(Nc3ccccc3)C2C(=O)N1c1ccccc1 (stereo unspecified)	-0.192
CCOC(=O)C1=CCC(c2ccco2)N(S(=O)(=O)c2ccc(C)cc2)C1 (stereo unspecified)	0.0357
O=C(NCCN1CCOCC1)[C@@H]1c2ccccc2C(=O)N(Cc2ccccc2)[C@H]1c1ccc(CO)cc1	-0.204
CCOC(=O)C1=C[C@@H](c2ccccc2)N(S(=O)(=O)c2ccc(C)cc2)[C@H]1c1ccccc1	-0.112

Structure (SMILES)	composite z-score
COCCOC(=O)N1C(=O)[C@@]2(c3cc(C#Cc4ccc(OC)cc4)ccc31)[C@H](c1ccc(OCCO)cc1)N1[C@H](c3ccccc3)[C@H](c3ccccc3)OC(=O)[C@H]1[C@@H]2C(=O)Nc1nc2ccccc2s1	-0.0437
[N-]=[N+]=Nc1ccccc1C[C@]1(C(=O)O)N=C(c2ccc(OCCCO)cc2)O[C@H]1c1ccccc1N=[N+]=[N-]	0.0729
CC=CC(O)C1C=CC2C(=O)NC(=O)C2N1Nc1ccccn1 (stereo unspecified)	-0.257
CCOC(=O)C1=C[C@@H](C(C)(C)C)N(S(=O)(=O)c2ccc(C)cc2)[C@H]1c1ccccc1	0.124
COC(=O)[C@@]1(Cc2ccc(F)cc2)[C@H]2c3cc(C(=O)N4CCCC4)n(CC4CC4)c3C[C@H]2CN1C(=O)c1ccccc1	0.358
CO[C@H]1O[C@H](CO)[C@@H](OC(=O)Nc2ccc(C#N)cc2)[C@@H]2OC(=O)[C@H](Cc3cccc(Br)c3)C/C=C/C[C@@H](Cc3cccc(Br)c3)C(=O)O[C@@H]12	0.11
COC(=O)[C@@]1(Cc2ccccc2)[C@H]2c3cc(C(=O)N(C)C)n(CCn4cc([N+](=O)[O-])nc4C)c3C[C@H]2CN1C(=O)c1ccccc1	-0.0088
Cc1ccc(N2C(=O)c3ccccc3[C@](C)(C(=O)NCc3ccccc3)[C@@H]2c2ccc(CO)cc2)nc1	0.108
COC(=O)[C@@]1(Cc2ccc(F)cc2)[C@H]2c3cc(C(=O)N4CCCC4)n(C)c3C[C@H]2CN1C(=O)c1ccccc1	-0.0259
CC(C)C(=C=CC[C@@H](O)c1cccc(OCCO)c1)C[C@@H](O)c1ccccn1	-0.161
O=C(O)[C@H]1C[C@H]2C(=O)N[C@@H](Cc3ccccc3)C(=O)N2[C@H]1c1cccc(OCCO)c1	0.206
COc1ccc([Si](C)(C)[C@@H]2[C@@H](CC(=O)N3Cc4ccccc4C[C@H]3CO)O[C@]3(C(=O)N(Cc4ccc(N5CCC5=O)cc4)c4ccccc43)[C@H]2C)cc1	-0.0954
Cc1ccc([C@H]2C(C(=O)O)=C[C@@H](C(C)(C)C)N2S(=O)(=O)c2ccc(C)cc2)cc1	0.155
CN1C(=O)[C@@]2(Cc3ccccc3)N=C(c3ccc(OCCCO)cc3)O[C@H]2c2ccccc21	-0.0982
COCCCNC(=O)[C@@]1(Sc2ccc(C)cc2)CC(=O)N(C(C)C)[C@@H]1c1ccc(CO)cc1I	-0.21

Reference: PubChem BioAssay
